Screening results (PubChem)
The sample as a whole holds a higher share of hits than the screen did.
SF1 inhibitor = blocks the human nuclear receptor SF-1 | Q13285 | CHO-K1 Gal4-SF-1 LBD luciferase reporter | inhibition, % at 10 µM | hit rate 0.55% among 65,000;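 active = inhibition above the mean inhibition of all tested compounds plus 3 SD, cut at about 48% in these data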;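 note: 0% = SF-1 transfected cells with DMSO and 100% = mock-transfected cells lacking SF-1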
Target sequence (Q13285 whole entry, looked up, the tested form may be a part): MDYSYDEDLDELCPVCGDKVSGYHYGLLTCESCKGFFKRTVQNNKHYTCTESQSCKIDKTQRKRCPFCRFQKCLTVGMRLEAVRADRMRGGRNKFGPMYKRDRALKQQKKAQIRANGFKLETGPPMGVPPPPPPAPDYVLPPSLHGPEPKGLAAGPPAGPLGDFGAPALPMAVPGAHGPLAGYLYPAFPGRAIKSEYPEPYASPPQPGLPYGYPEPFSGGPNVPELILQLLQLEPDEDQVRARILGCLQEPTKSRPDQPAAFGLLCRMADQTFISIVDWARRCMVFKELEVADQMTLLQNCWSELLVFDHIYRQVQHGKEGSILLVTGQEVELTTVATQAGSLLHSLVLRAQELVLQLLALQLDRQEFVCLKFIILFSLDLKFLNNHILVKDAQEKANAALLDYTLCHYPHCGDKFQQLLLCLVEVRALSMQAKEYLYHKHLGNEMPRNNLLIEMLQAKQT
Starred values were filed as active, the others as inactive.

CCCCc1cc(O)c(CCCC)c(O)c1 was read as SF1 inhibitor -35.
CCn1c(SCC(=O)c2ccc(O)c(O)c2)nnc1-c1ccccc1OC was read as SF1 inhibitor 5.
For c1ccc(-c2noc(-c3cccc4ccccc34)n2)cc1 the results were SF1 inhibitor -65.
`COc1ccccc1NC(=O)C1C2C=CC3(CN(Cc4cccnc4)C(=O)C13)O2` (configuration not stated) gave SF1 inhibitor 13.
For Cc1csc2nc(CNS(=O)(=O)c3ccc4c(c3)CCCC4)cn12 the results were SF1 inhibitor -14.
Cc1cccc(-c2nc(C#N)c(NC3CCCCC3)o2)c1 was read as SF1 inhibitor -50.
Screening CCC(=O)Nc1cccc(-c2nc3ccccc3c(=O)o2)c1 returned SF1 inhibitor 22.
Screening COc1ccc(-n2nc(C(=O)NCc3ccco3)c3c4ccccc4n(C)c3c2=O)cc1 returned SF1 inhibitor 26.
Cc1nc2nc(-c3ccccc3)cn2nc1C was read as SF1 inhibitor 55*.
CCOC(=O)c1c(C)c(C(=O)Nc2ccc(N(C)C)cc2)c(C)n1CC was read as SF1 inhibitor -72.
Screening Cc1ccc(-c2nc(Nc3ccccc3)n[nH]2)cc1 returned SF1 inhibitor -64.
`CC(C)(C)NC(=O)CSc1nnc(Cc2ccc3c(c2)OCO3)n1C1CCCCC1` gave SF1 inhibitor 6.
For COc1ccc(N2CCN(C(c3cccs3)C(C)NC(=O)c3ccco3)CC2)cc1 (configuration not stated) the results were SF1 inhibitor -16.
`CC(C)(C)n1ncc2c(=O)n(CC(=O)NCc3ccc(F)cc3)cnc21` gave SF1 inhibitor -92.
Screening CC1CCN(c2nc3ccc(C(=O)O)cc3s2)CC1 returned SF1 inhibitor 94*.
CCOc1ccc(C2=Nn3c(nnc3-c3ccccc3OC)SC2)cc1 was read as SF1 inhibitor 73*.
`O=C(NCc1ccccc1)c1noc2c1CCCCC2` gave SF1 inhibitor -52.
For O=C(NCc1ccc(F)cc1)C1C2C=CC3(CN(Cc4cccnc4)C(=O)C13)O2 (configuration not stated) the results were SF1 inhibitor -1.
`CCC1Oc2ccccc2N(CC(=O)Nc2ccccc2OC)C1=O` (configuration not stated) gave SF1 inhibitor -3.
c1ccc(Nc2nc3ccccc3[nH]2)nc1 was read as SF1 inhibitor -55.
`COc1ccc(N(C)S(=O)(=O)c2c(C)[nH]c(=O)[nH]c2=O)cc1` gave SF1 inhibitor -4.
For c1ccc(-c2n[nH]c(-c3ccccn3)n2)nc1 the results were SF1 inhibitor -78.
`CN(c1ccccc1)S(=O)(=O)c1ccc(C(=O)Nc2nnc(-c3ccc(F)cc3)o2)cc1` gave SF1 inhibitor 1.
`Clc1cccc(-c2nc(-c3ccccn3)no2)c1` gave SF1 inhibitor 71*.
`COc1ccc(N2CCN(C(=O)c3ccc(S(=O)(=O)N4CCOCC4)cc3)CC2)cc1` gave SF1 inhibitor -13.
Screening CN(C)c1ccc(N/C=C/C(=O)c2ccccc2)cc1 returned SF1 inhibitor 66*.
CN1C2C=C3C(C#N)=C(N)C(C#N)(C#N)[C@@H](c4ccc(Cl)cc4)[C@@H]3C1CC2 (some centres not stated) was read as SF1 inhibitor 49*.
O=S(=O)(NC1CCCCC1)c1cccc(-c2nnc(-c3ccccc3)o2)c1 was read as SF1 inhibitor 8.
Screening COc1ccc(CCNc2oc(COc3ccccc3)nc2C#N)cc1 returned SF1 inhibitor -5.
Screening CN(c1ccc(C(=O)Nc2ccccc2C(F)(F)F)cc1)S(C)(=O)=O returned SF1 inhibitor -15.
Screening Cc1cccc(-n2ncc3c(NCc4ccco4)ncnc32)c1 returned SF1 inhibitor -93.
Cc1csc(NC(=O)c2sc3nc(-c4cccs4)ccc3c2N)n1 was read as SF1 inhibitor -50.
c1ccc(CCCc2nc(-c3ccccn3)no2)cc1 was read as SF1 inhibitor -57.
`c1ccc(-c2ccc(-c3ccccn3)nn2)nc1` gave SF1 inhibitor 53*.
Screening O=C(O)C1CC=CCC1C(=O)Nc1ccc(S(=O)(=O)N2CCCc3ccccc32)cc1 (configuration not stated) returned SF1 inhibitor -12.
Screening c1ccc(-c2cc(N3CCOCC3)nc(-c3ccccc3)n2)cc1 returned SF1 inhibitor 2.
`Cn1c(N2CCN(C(=O)NCc3ccccc3)CC2)nc2ccccc21` gave SF1 inhibitor 8.
Screening CCSc1nnc(NC(=O)c2ccccn2)s1 returned SF1 inhibitor 55*.
Cc1nnc(SCCN2CCOCC2)n1C was read as SF1 inhibitor -13.
O=C(Nc1nsc(-c2ccccc2)n1)c1cccs1 was read as SF1 inhibitor -77.
Screening Oc1c(CN2CCCCC2)cc(Br)c2cccnc12 returned SF1 inhibitor 69*.
For O=C(CSc1nc2cc(Cl)ccc2o1)c1cccs1 the results were SF1 inhibitor -18.
Screening COc1cc2c(cc1NC(=O)CSc1nnnn1-c1ccccc1)oc1ccccc12 returned SF1 inhibitor 84*.
CCSc1nnc(NC(=O)CSc2nc3c(c(=O)n2-c2ccccc2)SCC3)s1 was read as SF1 inhibitor 3.
For Cc1cccc(CN2CCC(CNC(=O)C3CCCN(S(=O)(=O)c4cnc[nH]4)C3)CC2)c1 (configuration not stated) the results were SF1 inhibitor -3.
For Cc1ccc(CNC(=O)c2cn(C3CCCC3)c(=O)c3c2c2ccccc2n3C)o1 the results were SF1 inhibitor 16.
`COc1ccc(OCc2cccc(C(=O)O)c2)cc1` gave SF1 inhibitor 94*.
Screening CCOc1ccc(-n2cc(C(=O)N3CCN(C)CC3)c3cc(OC)c(OC)cc3c2=O)cc1 returned SF1 inhibitor -3.
COc1ccc(-c2nnc(SCCC(=O)O)n2C)cc1OC was read as SF1 inhibitor 14.
Cn1nc(CC(=O)Nc2ccc3c(c2)OCCO3)c2ccccc2c1=O was read as SF1 inhibitor 62*.
`O=c1[nH]c2ccc(Br)cc2c(-c2ccccc2)c1CN1CCOCC1` gave SF1 inhibitor 10.
`CC(=O)c1c(C)nc2nonc2c1N` gave SF1 inhibitor 4.
Screening CCOC(=O)c1c(NC(=O)CSc2nc(C)cc(C)c2C#N)sc(C(C)=O)c1C returned SF1 inhibitor 0.
`Clc1ccc(OCCN2CCN(c3ncnc4sccc34)CC2)cc1` gave SF1 inhibitor 90*.
Cc1cc(/C=N/n2cnnc2)c(C)n1-c1ccc(OCc2ccc(F)cc2)cc1 was read as SF1 inhibitor 86*.
For CCOc1ccc(-c2cc(CCCC(=O)NCCCOC)no2)cc1 the results were SF1 inhibitor 58*.
Cc1ccc2oc(=O)c3cnn(CC(=O)NCCC(C)C)c3c2c1 was read as SF1 inhibitor 14.
CC12CCC(C(=O)N3CCN(C(=O)C45CCC(C)(C(=O)O4)C5(C)C)CC3)(OC1=O)C2(C)C was read as SF1 inhibitor -7.
O=C(OC(C(=O)NCc1cccs1)c1ccccc1Cl)c1ccco1 (configuration not stated) was read as SF1 inhibitor 10.
CCOC(=O)CNc1c(N2CCN(c3ccccn3)CC2)c(=O)c1=O was read as SF1 inhibitor -14.
c1ccc(OCCOc2ncnc3sccc23)cc1 was read as SF1 inhibitor -53.
`CCS(=O)(=O)c1ccc2oc(Nc3ccccc3C)nc2c1` gave SF1 inhibitor -66.
Screening CCN(C(=O)c1cc(Cl)ccc1OC)C1CCCCC1 returned SF1 inhibitor 17.
COc1ccccc1-c1nnc2n1N=C(c1ccc(O)c(O)c1)CS2 was read as SF1 inhibitor 67*.
For CCC(=O)Nc1ccc(-c2nnc(-c3ccccc3)o2)cc1 the results were SF1 inhibitor -34.
